Screening results from PubChem.
Shown are actives, neighbours in structure and some others; about 3.5% of the full set was active somewhere.
FBW7 activator – human FBW7 E3 ligase activation, primary screen | Q969H0 | AlphaScreen FBW7–phospho-cyclin E peptide binding, activator screen | 650,000 compounds, 0.13% hits | normalized activity (activation), % at 26.1 µM; in the data active = normalized activity above about 1.9%;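 also: purified mutant Fbw7 with reduced substrate affinity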
GPR151 ag – activates the human receptor GPR151 | Q8TDV0 | PathHunter beta-arrestin GPR151 cells, luminescence | activation, % at 11.2 µM | 650,000 compounds, 1% hits; in the data active = activation above about 4.9%
MITF inh – inhibitors of human MITF; inhibition, % at 2.6 µM; AlphaScreen MITF homodimerization, bead proximity signal; 650,000 compounds, 0.91% hits; O75030; in the data active = inhibition above about 50%
TEAD-YAP inh – TEAD-YAP interaction inhibition; HEK-TIYL cells, TEAD-Gal4/YAP UAS-luciferase luminescence; inhibition, % at 9.12 µM; 640,000 compounds, 1.4% hits; AID 1259422; in the data active = inhibition above about 32%
Large screens that a line does not name were inactive.

CCOc1ccc(C)cc1S(=O)(=O)N1CCOCC1	none
CC(C)(C)c1ccc(C(=O)Nc2cccc(F)c2)cc1	TEAD-YAP inh 42
COc1cccc(C(=O)Nc2ccc(Oc3ccc4c(c3)C(=O)NC4=O)cc2)c1	TEAD-YAP inh 51
NC(=O)c1ccccc1N=Cc1cccc(Cl)c1Cl	TEAD-YAP inh 54
Cc1[nH]nc(SCC(=O)Nc2sc3c(c2C(N)=O)CCCC3)c1[N+](=O)[O-]	none
Cc1noc(C)c1COC(=O)c1ccc(-c2ccccc2)cc1	none
OCCN1CCN(c2cc(-c3ccccc3F)nc(-c3ccncc3)n2)CC1	none
COc1ccc(C(NC(=O)c2cccnc2)c2cc(Cl)c3cccnc3c2O)cc1 (configuration not stated)	TEAD-YAP inh 40
Cc1ccc(-n2ncc3c(N4CCOCC4)ncnc32)cc1C	TEAD-YAP inh 79
O=c1nc2n(c3ccccc13)Cc1ccccc1-2	none
O=C(NC(c1ccccc1)c1ccccn1)c1ccc([N+](=O)[O-])cc1 (configuration not stated)	none
NC(=O)c1c(NC(=O)c2cccc(Br)c2)sc2c1CCCC2	TEAD-YAP inh 47.1
CCOC(=O)c1sc2ncn(CC(=O)NCCC3=CCCCC3)c(=O)c2c1C	FBW7 activator 2.2
CC(C)n1cnc2c(NCc3cccnc3)nc(Nc3nccc4ccccc34)nc21	TEAD-YAP inh 32
Cc1ccc(S(=O)(=O)N2CCN(c3nnnn3-c3ccccc3)CC2)cc1Cl	FBW7 activator 2.2
Cn1c(SCCC(=O)O)nnc1-c1cccc([N+](=O)[O-])c1	none
CCCCNS(=O)(=O)c1ccc2nc(SCC(C)=O)[nH]c2c1	TEAD-YAP inh 34
CCCCNCC(=O)Nc1ccccc1N1CCCCCC1	none
CN(CC(=O)Nc1cccc(F)c1)S(=O)(=O)c1cc2c(cc1Cl)NC(=O)CO2	none
CC1Oc2cc(Cl)ccc2N(Cc2ccc3c(c2)OCO3)C1=O (configuration not stated)	none
Cc1cccc(-n2nnnc2Sc2ccc([N+](=O)[O-])c3cnccc23)c1	TEAD-YAP inh 46
COCCN=c1scc(-c2ccccc2)n1/N=C1\CCc2ccccc21	TEAD-YAP inh 72
COc1ccc(C(=O)[C@@H]2[C@@H](c3ccc(OC)cc3)C(C#N)(C#N)[C@H]3C=Cc4ccccc4N23)cc1	TEAD-YAP inh 63
CCCNc1nc(-c2ccc(OC)cc2)nc2c1ncn2-c1ccsc1	none
COc1ccc(OC)c(CN2CCC(O)CC2)c1	none
N#Cc1c(NC(=O)C2CC2c2ccccc2)sc2c1CCC2 (configuration not stated)	TEAD-YAP inh 42.6
COc1ccc(S(=O)(=O)N2CCN(CC(=O)c3ccc(O)c(O)c3)CC2)cc1	MITF inh 81
CCOC(=O)CSc1nn2c(=O)c(C)nnc2s1	none
c1ccc2oc(-c3ccc(-c4nc5ccccc5o4)cc3)nc2c1	none
COCCn1c(C)cc(C(=O)COC(=O)c2cccc(O)c2)c1C	TEAD-YAP inh 62
CN(C)C(=O)c1nc2ccc(Cl)cn2c1CNCc1ccc(N2CCOCC2)cc1	none
COc1ccc(-c2cc(C3CC3)nc(SCC(=O)c3ccc(Br)cc3)c2C#N)cc1	none
COc1cccc(C(=O)N2CCN(c3cccc(C)c3C)CC2)c1	TEAD-YAP inh 33
Cc1nc2ccc(C(=O)N/N=C/c3cc([N+](=O)[O-])ccc3O)cc2[nH]1	FBW7 activator 1.9, MITF inh 92
CCN(CC)c1cc(-c2ccccc2F)nc(-c2ccncc2)n1	none
O=C(/C=C/Nc1ccc(I)cc1)c1ccco1	none
Nc1ccc2nc(-c3cccc(O)c3)[nH]c2c1	TEAD-YAP inh 42
CCCS(=O)(=O)N1CCc2ccc(NC(=O)NC3CC3)cc2C1	none
COc1ccc(-c2ccc(C(C)=O)cc2)cc1	none
Ic1ccc(OCCCCN2CCNCC2)cc1	none
CS(=O)(=O)N1CCc2cc(N3CCN(Cc4ccc(F)cc4Cl)C3=O)ccc21	none
Cc1cc(C)c(C#N)c(SCC(=O)Nc2ccccn2)n1	TEAD-YAP inh 85.5
CSc1ccc(-c2ccc3c(c2)CC(CNC(=O)c2ccncc2)O3)cc1 (configuration not stated)	none
O=S1(=O)CCC(n2nnnc2-c2ccccc2)C1 (configuration not stated)	none
O=C(COc1ccc(Cl)cc1Br)Nc1nccs1	TEAD-YAP inh 89
O=C(O)c1cc2c(ccc3ccccc32)o1	none
c1cc(-n2cnc3c(Nc4ccc(N5CCOCC5)cc4)nc(N4CCC(N5CCOCC5)CC4)nc32)cs1	TEAD-YAP inh 37
